# Among all 5,500 compounds or so, about 2,000 (36%) were called active. Another 18% or so got no clear call; they are omitted. The list shows a part of the results. A number with no mark means an inactive call. Cut-off read from the data, not from the text of the source: active = normalized growth mostly below about 0.91 (no sharp cut-off); inconclusive = no clear call, values can overlap the other calls; inactive = mostly above about 0.92.
# Test: chemical genetic growth profiling, strain panel (AID 1159580);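 note: tested at 20 µM; growth read once vehicle control cultures reached saturation at 30 °C; 1 = growth at the plate median or of vehicle wells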
# Conditions: S. cerevisiae deletion strains, growth OD
smiles,measurement,setting,value
COc1ccc(-c2cc(=O)c3ccccc3o2)cc1OC,normalized growth,"locus YAL013W, strain DEP1, stronger effect = lower value",1.01
same,normalized growth,"locus YAL021C, strain ccr4, stronger effect = lower value",0.942
same,normalized growth,"locus YAL026C, strain drs2, stronger effect = lower value",0.838 (active)
same,normalized growth,"locus YAL030W, strain snc1, stronger effect = lower value",0.91 (active)
same,normalized growth,"locus YBL061C, strain skt5, stronger effect = lower value",0.898 (active)
same,normalized growth,"locus YBR009C, strain hhf1, stronger effect = lower value",0.772 (active)
same,normalized growth,"locus YBR021W, strain FUR4, stronger effect = lower value",0.896
same,normalized growth,"locus YBR023C, strain chs3, stronger effect = lower value",0.842 (active)
same,normalized growth,"locus YBR171W, strain sec66, stronger effect = lower value",0.917
same,normalized growth,"locus YBR229C, strain ROT2, stronger effect = lower value",1.04
same,normalized growth,"locus YBR231C, strain swc5, stronger effect = lower value",0.83 (active)
same,normalized growth,"locus YBR279W, strain paf1, stronger effect = lower value",0.9 (active)
same,normalized growth,"locus YCL011C, strain gbp2, stronger effect = lower value",0.824 (active)
same,normalized growth,"locus YCL016C, strain dcc1, stronger effect = lower value",0.871 (active)
same,normalized growth,"locus YCL029C, strain bik1, stronger effect = lower value",0.974
same,normalized growth,"locus YCL061C, strain MRC1, stronger effect = lower value",0.904 (active)
same,normalized growth,"locus YCL069W, strain vba3, stronger effect = lower value",0.921 (active)
same,normalized growth,"locus YCR088W, strain abp1, stronger effect = lower value",0.929
same,normalized growth,"locus YDL005C, strain med2, stronger effect = lower value",0.919
same,normalized growth,"locus YDL035C, strain GPR1, stronger effect = lower value",0.824 (active)
same,normalized growth,"locus YDL040C, strain nat1, stronger effect = lower value",0.939
same,normalized growth,"locus YDL074C, strain BRE1, stronger effect = lower value",0.981
same,normalized growth,"locus YDL101C, strain DUN1, stronger effect = lower value",1.02
same,normalized growth,"locus YDL185W, strain tfp1, stronger effect = lower value",1.03
same,normalized growth,"locus YDL192W, strain arf1, stronger effect = lower value",0.989
same,normalized growth,"locus YDR001C, strain nth1, stronger effect = lower value",0.93
same,normalized growth,"locus YDR069C, strain doa4, stronger effect = lower value",0.897 (active)
same,normalized growth,"locus YDR101C, strain arx1, stronger effect = lower value",0.95
same,normalized growth,"locus YDR137W, strain rgp1, stronger effect = lower value",0.681 (active)
same,normalized growth,"locus YDR150W, strain NUM1, stronger effect = lower value",1.05
same,normalized growth,"locus YDR159W, strain sac3, stronger effect = lower value",0.904
same,normalized growth,"locus YDR162C, strain NBP2, stronger effect = lower value",1.01
same,normalized growth,"locus YDR195W, strain ref2",1.13
same,normalized growth,"locus YDR297W, strain sur2, stronger effect = lower value",0.927
same,normalized growth,"locus YDR318W, strain mcm21, stronger effect = lower value",0.999
same,normalized growth,"locus YDR334W, strain swr1, stronger effect = lower value",0.922
same,normalized growth,"locus YDR335W, strain msn5, stronger effect = lower value",0.925
same,normalized growth,"locus YDR388W, stronger effect = lower value",1.01
same,normalized growth,"locus YDR392W, strain spt3, stronger effect = lower value",0.41 (active)
same,normalized growth,"locus YDR502C, strain sam2, stronger effect = lower value",0.925
same,normalized growth,"locus YEL003W, strain gim4, stronger effect = lower value",0.9 (active)
same,normalized growth,"locus YEL037C, strain rad23, stronger effect = lower value",0.872 (active)
same,normalized growth,"locus YEL061C, strain CIN8 (second series), stronger effect = lower value",0.913 (active)
same,normalized growth,"locus YEL061C, strain CIN8, stronger effect = lower value",1.03
same,normalized growth,"locus YER015W, strain faa2, stronger effect = lower value",0.932
same,normalized growth,"locus YER016W, strain bim1, stronger effect = lower value",0.933
same,normalized growth,"locus YER110C, stronger effect = lower value",1.04
same,normalized growth,"locus YER111C, strain swi4, stronger effect = lower value",0.913
same,normalized growth,"locus YER155C, strain BEM2 (second series), stronger effect = lower value",0.381 (active)
same,normalized growth,"locus YER155C, strain BEM2, stronger effect = lower value",1.07
same,normalized growth,"locus YER167W, strain BCK2, stronger effect = lower value",1.05
same,normalized growth,"locus YFR010W, strain ubp6, stronger effect = lower value",0.889 (active)
same,normalized growth,"locus YGL078C, strain dbp3, stronger effect = lower value",0.869 (active)
same,normalized growth,"locus YGL086W, strain mad1, stronger effect = lower value",0.982
same,normalized growth,"locus YGL167C, strain pmr1, stronger effect = lower value",0.878 (active)
same,normalized growth,"locus YGL173C, strain kem1, stronger effect = lower value",0.897 (active)
same,normalized growth,"locus YGL227W, strain vid30, stronger effect = lower value",0.912 (active)
same,normalized growth,"locus YGL240W, strain doc1, stronger effect = lower value",0.772 (active)
same,normalized growth,"locus YGL248W, strain PDE1, stronger effect = lower value",0.97
same,normalized growth,"locus YGL253W, strain hxk2, stronger effect = lower value",0.718 (active)
same,normalized growth,"locus YGR135W, strain pre9, stronger effect = lower value",0.955
same,normalized growth,"locus YGR252W, strain gcn5, stronger effect = lower value",0.819
same,normalized growth,"locus YHR013C, strain ard1, stronger effect = lower value",0.789 (active)
same,normalized growth,"locus YHR027C, strain rpn1, stronger effect = lower value",0.93
same,normalized growth,"locus YHR030C, strain SLT2, stronger effect = lower value",1.06
same,normalized growth,"locus YHR079C, strain IRE1 (second series), stronger effect = lower value",1.03
same,normalized growth,"locus YHR094C, strain hxt1, stronger effect = lower value",1.03
same,normalized growth,"locus YHR129C, strain ARP1, stronger effect = lower value",1.03
same,normalized growth,"locus YHR142W, strain chs7, stronger effect = lower value",0.683 (active)
same,normalized growth,"locus YHR200W, strain rpn10, stronger effect = lower value",1.03
same,normalized growth,"locus YIL066C, strain RNR3, stronger effect = lower value",1.01
same,normalized growth,"locus YIL073C, strain SPO22, stronger effect = lower value",0.925
same,normalized growth,"locus YIL125W, strain kgd1, stronger effect = lower value",0.976
same,normalized growth,"locus YIR030C, strain dcg1, stronger effect = lower value",1.02
same,normalized growth,"locus YJL092W, strain hpr5, stronger effect = lower value",0.923
same,normalized growth,"locus YJL095W, strain BCK1 (second series), stronger effect = lower value",0.823 (active)
same,normalized growth,"locus YJL095W, strain BCK1, stronger effect = lower value",0.973
same,normalized growth,"locus YJL115W, strain asf1, stronger effect = lower value",0.928
same,normalized growth,"locus YJL129C, strain trk1, stronger effect = lower value",0.901
same,normalized growth,"locus YJL134W, strain LCB3, stronger effect = lower value",1.05
same,normalized growth,"locus YJL154C, strain vps35, stronger effect = lower value",0.938
same,normalized growth,"locus YJL164C, strain tpk1, stronger effect = lower value",0.855 (active)
same,normalized growth,"locus YJL166W, strain qcr8, stronger effect = lower value",0.824 (active)
same,normalized growth,"locus YJL168C, strain set2, stronger effect = lower value",1.03
same,normalized growth,"locus YJL187C, strain SWE1 (second series), stronger effect = lower value",0.982
same,normalized growth,"locus YJL187C, strain SWE1, stronger effect = lower value",0.913 (active)
same,normalized growth,"locus YJR043C, strain POL32, stronger effect = lower value",0.979
same,normalized growth,"locus YJR075W, strain HOC1, stronger effect = lower value",1.03
same,normalized growth,"locus YKL009W, strain mrt4, stronger effect = lower value",0.801 (active)
same,normalized growth,"locus YKL068W, stronger effect = lower value",1.03
same,normalized growth,"locus YKL085W, strain MDH1 (second series), stronger effect = lower value",1.03
same,normalized growth,"locus YKL085W, strain MDH1, stronger effect = lower value",1.03
same,normalized growth,"locus YKL160W, strain elf1, stronger effect = lower value",0.862 (active)
same,normalized growth,"locus YKL190W, strain CNB1, stronger effect = lower value",1.03
same,normalized growth,"locus YKR001C, strain vps1, stronger effect = lower value",0.96
same,normalized growth,"locus YKR026C, strain gcn3, stronger effect = lower value",0.93
same,normalized growth,"locus YKR091W, strain srl3, stronger effect = lower value",0.935
same,normalized growth,"locus YLL001W, strain dnm1, stronger effect = lower value",0.874 (active)
same,normalized growth,"locus YLL026W, stronger effect = lower value",0.899 (active)
same,normalized growth,"locus YLL041C, strain sdh2, stronger effect = lower value",0.941
same,normalized growth,"locus YLR027C, strain aat2, stronger effect = lower value",0.926
same,normalized growth,"locus YLR039C, strain RIC1, stronger effect = lower value",0.963
same,normalized growth,"locus YLR058C, strain SHM2, stronger effect = lower value",1.01
same,normalized growth,"locus YLR102C, strain apc9, stronger effect = lower value",1.03
same,normalized growth,"locus YLR221C, strain rsa3, stronger effect = lower value",0.872 (active)
same,normalized growth,"locus YLR258W, strain gsy2, stronger effect = lower value",0.859 (active)
same,normalized growth,"locus YLR262C, strain YPT6 (second series), stronger effect = lower value",0.728 (active)
same,normalized growth,"locus YLR262C, strain YPT6, stronger effect = lower value",0.875
same,normalized growth,"locus YLR268W, strain sec22, stronger effect = lower value",0.936
same,normalized growth,"locus YLR320W, strain mms22, stronger effect = lower value",0.597 (active)
same,normalized growth,"locus YLR330W, strain CHS5, stronger effect = lower value",1.04
same,normalized growth,"locus YLR342W, strain FKS1 (second series), stronger effect = lower value",0.873
same,normalized growth,"locus YLR342W, strain FKS1, stronger effect = lower value",0.904 (active)
same,normalized growth,"locus YLR357W, strain rsc2, stronger effect = lower value",0.948
same,normalized growth,"locus YLR370C, strain arc18, stronger effect = lower value",0.894 (active)
same,normalized growth,"locus YLR371W, strain rom2, stronger effect = lower value",1.04
same,normalized growth,"locus YLR384C, strain iki3, stronger effect = lower value",0.935
same,normalized growth,"locus YLR418C, strain cdc73, stronger effect = lower value",0.918
same,normalized growth,"locus YML016C, strain PPZ1, stronger effect = lower value",1.05
same,normalized growth,"locus YML032C, strain rad52, stronger effect = lower value",0.96
same,normalized growth,"locus YML120C, strain ndi1, stronger effect = lower value",0.837 (active)
same,normalized growth,"locus YML124C, strain tub3, stronger effect = lower value",1.04
same,normalized growth,"locus YMR058W, strain fet3, stronger effect = lower value",0.852 (active)
same,normalized growth,"locus YMR078C, strain ctf18, stronger effect = lower value",1.02
same,normalized growth,"locus YMR125W, strain sto1, stronger effect = lower value",0.795 (active)
same,normalized growth,"locus YMR129W, stronger effect = lower value",0.945
same,normalized growth,"locus YMR205C, strain PFK2, stronger effect = lower value",0.768 (active)
same,normalized growth,"locus YMR223W, strain ubp8, stronger effect = lower value",0.99
same,normalized growth,"locus YMR231W, strain pep5, stronger effect = lower value",0.946
same,normalized growth,"locus YMR307W, strain GAS1, stronger effect = lower value",0.955
same,normalized growth,"locus YNL067W, strain RPL9B, stronger effect = lower value",0.969
same,normalized growth,"locus YNL071W, strain lat1, stronger effect = lower value",0.665 (active)
same,normalized growth,"locus YNL209W, strain ssb2, stronger effect = lower value",0.936
same,normalized growth,"locus YNL233W, strain BNI4, stronger effect = lower value",1.02
same,normalized growth,"locus YNL248C, strain rpa49, stronger effect = lower value",0.884 (active)
same,normalized growth,"locus YNL250W, strain rad50, stronger effect = lower value",0.993
same,normalized growth,"locus YNL271C, strain bni1, stronger effect = lower value",0.995
same,normalized growth,"locus YNL298W, strain CLA4, stronger effect = lower value",0.934
same,normalized growth,"locus YNL307C, strain MCK1, stronger effect = lower value",1.02
same,normalized growth,"locus YNL322C, strain KRE1 (second series), stronger effect = lower value",0.953
same,normalized growth,"locus YNR049C, strain mso1, stronger effect = lower value",0.916 (active)
same,normalized growth,"locus YNR052C, strain pop2, stronger effect = lower value",0.918
same,normalized growth,"locus YOL006C, strain TOP1, stronger effect = lower value",0.93
same,normalized growth,"locus YOL012C, strain htz1",1.9
same,normalized growth,"locus YOL147C, strain pex11, stronger effect = lower value",1.03
same,normalized growth,"locus YOR001W, strain rrp6, stronger effect = lower value",0.864 (active)
same,normalized growth,"locus YOR061W, strain CKA2, stronger effect = lower value",1.02
same,normalized growth,"locus YOR069W, strain VPS5, stronger effect = lower value",1.02
same,normalized growth,"locus YOR070C, strain gyp1, stronger effect = lower value",0.901 (active)
same,normalized growth,"locus YOR080W, strain dia2, stronger effect = lower value",0.928
same,normalized growth,"locus YOR083W, strain WHI5, stronger effect = lower value",0.862 (active)
same,normalized growth,"locus YOR106W, strain vam3, stronger effect = lower value",0.806 (active)
same,normalized growth,"locus YOR136W, strain idh2, stronger effect = lower value",1.02
same,normalized growth,"locus YOR144C, strain elg1, stronger effect = lower value",0.994
same,normalized growth,"locus YOR184W, strain ser1, stronger effect = lower value",0.802 (active)
same,normalized growth,"locus YOR265W, strain rbl2, stronger effect = lower value",0.935
same,normalized growth,"locus YOR270C, strain vph1, stronger effect = lower value",0.539 (active)
same,normalized growth,"locus YOR290C, strain snf2, stronger effect = lower value",0.734 (active)
same,normalized growth,"locus YOR316C, strain cot1, stronger effect = lower value",1.03
same,normalized growth,"locus YPL051W, strain arl3, stronger effect = lower value",0.854 (active)
same,normalized growth,"locus YPL078C, strain atp4, stronger effect = lower value",0.825 (active)
same,normalized growth,"locus YPL106C, strain sse1, stronger effect = lower value",0.788 (active)
same,normalized growth,"locus YPL240C, strain hsp82, stronger effect = lower value",0.923 (active)
same,normalized growth,"locus YPR119W, strain clb2, stronger effect = lower value",1.04
same,normalized growth,"locus YPR141C, strain kar3, stronger effect = lower value",1.04
same,normalized growth,"locus YPR163C, strain tif3, stronger effect = lower value",0.993
same,normalized growth,"locus YPR167C, strain met16, stronger effect = lower value",1.02
same,normalized growth,"strain wtn01, stronger effect = lower value",0.93

# From PubChem BioAssay AID1159580 (chemical genetic matrix, 2015)
